Results: PubChem BioAssay AID977607 (Broad Institute, 2014)
The whole screen tested about 1,500 compounds, of which about 460 (31%) were called active. Another 1% or so got no clear call; they are omitted. A selection follows. Entries with a potency or affinity are not part of this list. Values without a mark were called inactive.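 How the source made its calls: active means curve reaches 40% activation over neutral controls at an AC40 no higher than the top valid tested concentration; inconclusive means no clear call, values can overlap the other calls; inactive means signal moving opposite to the expected increase, and the rest.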

Experiment: GLuc-reported insulin release enhancers, glucose-stimulated beta cells – cell-based, INS-1E, Gaussia luciferase, luminescence, cherry-pick, set 2, dose response (AID 977607);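 further: 0% = median of the plate neutral control wells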
Details: INS-1E GLuc insulin secretion reporter, 2-3 h, active compounds read high; at 35 µM, 100% = signal doubled over neutral wells unless noted
Compound O=C(COC(=O)c1cccnc1Cl)Nc1cc(S(=O)(=O)N2CCCCCC2)ccc1Cl has a max activation of -32.2%.
With CCOc1ncccc1C(=O)NC(C)CCc1ccccc1 (stereo not drawn) the max activation was 29.7%.
For COc1cc(OC)c(OC)cc1CCC(C)NC(=O)Cc1ccccc1 (stereo not drawn), the max activation was 27.7% [at 0.005 µM, 100% = signal doubled over neutral wells].
With C[C@H]1CN=C(N(C)C)N1CC1CCCC1 the max activation was -12% [at 0.015 µM, 100% = signal doubled over neutral wells].
For Cc1ccc(C(=O)N2CCN3C(=O)c4ccccc4C23c2ccccc2)cc1 (stereo not drawn), the max activation was -24.9%.
With C=CCn1c(SCc2ccccc2)nc2c1c(=O)[nH]c(=O)n2C the max activation was -13.1% [at 0.015 µM, 100% = signal doubled over neutral wells].
CCCCCCn1c(SCC(C)C)nc2c1c(=O)[nH]c(=O)n2C showed a max activation of 12.8%.
With CN(Cc1ccccc1)c1nc2c(c(=O)[nH]c(=O)n2C)n1Cc1ccccc1 the max activation was 14.1% [at 11 µM, 100% = signal doubled over neutral wells].
With Cn1c(=O)[nH]c(=O)c2c1nc(NC1CCCC1)n2Cc1ccccc1 the max activation was -12.1% [at 0.0016 µM, 100% = signal doubled over neutral wells].
For O=C(O)C(Cc1ccc(O)cc1)N1C(=O)c2ccccc2C1=O (stereo not drawn), the max activation was -22% [at 0.046 µM, 100% = signal doubled over neutral wells].
Work on CCOc1ccc2oc(C(=O)N(C)CCc3ccc(OC)c(OC)c3)c(C)c2c1 yielded a max activation of 47.7%.
With COc1ccc(CCN(C)C(=O)Cn2c(=O)oc3ccccc32)cc1OC the max activation was -16.4%.
In the case of Cc1ccc(Nc2ncnc3sccc23)c(C)c1, the max activation is reported as -16% [at 0.015 µM, 100% = signal doubled over neutral wells].
For COc1ccc(CCN2C(=O)CC(Cc3ccccc3)C2=O)cc1OC (stereo not drawn), the max activation was -9.21% [at 0.046 µM, 100% = signal doubled over neutral wells].
With CCCCc1c(-c2ccccc2OC)ncn1Cc1ccc(C)cc1 the max activation was -22.3% [at 11 µM, 100% = signal doubled over neutral wells].
For CCCCc1c(-c2ccccc2OC)ncn1C(C)c1ccccc1 (stereo not drawn), the max activation was 37.1%.
In the case of CCOc1cc(C2C3=C(CC(C)(C)CC3=O)Nc3n[nH]c(C)c32)ccc1O (stereo not drawn), the max activation is reported as -17.9% [at 0.015 µM, 100% = signal doubled over neutral wells].
With c1csc(-c2nc(NCC3CCCO3)c3ccccc3n2)c1 (stereo not drawn) the max activation was 39.8% [at 11 µM, 100% = signal doubled over neutral wells].
With Cn1nnnc1Sc1ncnc2scc(-c3ccc(F)cc3)c12 the max activation was -12.9% [at 0.42 µM, 100% = signal doubled over neutral wells].
COc1ccc(C[C@H]2CN3C(=NC[C@@H]3Cc3ccccc3)N2CCNC(=O)CCC2CCCCC2)cc1 gave a max activation of 62.1%.
With NC1=NC[C@H](Cc2ccccc2)N1CCCCC1CCCCC1 the max activation was -33.4% [at 11 µM, 100% = signal doubled over neutral wells].
For Cc1cc(NS(=O)(=O)c2ccc(NC(=O)C(C)Oc3ccccc3Cl)cc2)no1 (stereo not drawn), the max activation was -22.4% [at 0.015 µM, 100% = signal doubled over neutral wells].
For CCOc1ccccc1CNC(c1ccccc1)c1ccccc1, the max activation was -22.9% [at 11 µM, 100% = signal doubled over neutral wells].
In the case of O=C(Nc1ncn[nH]1)c1ccc(Cl)c(Cl)c1, the max activation is reported as -14.6% [at 0.135 µM, 100% = signal doubled over neutral wells].
C/C(=N\NC(=O)CO/N=C(\C)c1cccs1)c1ccc(N)cc1 showed a max activation of -25.9%.
With COc1cc2ccc(C(C)=NNC(N)=S)cc2cc1OC the max activation was -23.9% [at 0.135 µM, 100% = signal doubled over neutral wells].
Compound CC(C)CCN1C(=O)CSCC1(C)C(=O)NC(C)C (stereo not drawn) has a max activation of -10.4%.
With Cc1cccn2cc(CNS(=O)(=O)c3ccc4ccccc4c3)nc12 the max activation was 34% [at 3.8 µM, 100% = signal doubled over neutral wells].
With COCCn1c(=S)[nH]c2sc3c(c2c1=O)CCCC3 the max activation was -29.9% [at 11 µM, 100% = signal doubled over neutral wells].
In the case of COc1cc(CN2CCC(n3nccc3NC(=O)C3CCOC3)CC2)ccc1F (stereo not drawn), the max activation is reported as -11.8%.
For COc1ccccc1-n1cnc2sc(C)c(C)c2c1=O, the max activation was 29.4% [at 11 µM, 100% = signal doubled over neutral wells].
With COc1ccc(C2N(c3ccccc3)C(=O)C2(F)F)cc1OC (stereo not drawn) the max activation was -13.7%.
For COc1ccc(C(=O)OCC(=O)NC(=O)NC2CCCC2)cc1OC, the max activation was -7.36% [at 0.005 µM, 100% = signal doubled over neutral wells].
With COc1ccc(S(=O)(=O)NC2CCCCC2)cc1C the max activation was 14.2% [at 3.8 µM, 100% = signal doubled over neutral wells].
With CCSc1nnc2ccc(-c3ccc(C)cc3)nn12 the max activation was 18.5% [at 0.015 µM, 100% = signal doubled over neutral wells].
For O=C(COc1ccccc1)Nc1ccccc1C(=O)NC1CC1, the max activation was -11.7% [at 0.046 µM, 100% = signal doubled over neutral wells].
In the case of O=C(CC(c1ccccc1)c1ccco1)N1CCOCC1 (stereo not drawn), the max activation is reported as 18.9% [at 1.2 µM, 100% = signal doubled over neutral wells].
With CC(=O)c1c(O)c2cccc3c2n(c1=O)CCC3 the max activation was -22.5% [at 0.046 µM, 100% = signal doubled over neutral wells].
